Assay results: PubChem BioAssay

Experiment: small-molecule microarray binders of probe aShh, primary screen, biochemical, biotinylated probe, 635/667 nm fluorescence (AID 1114);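 note: probe is biotin-labelled aShh protein from a stem cell growth factor screen; measures binding of labelled protein to compounds printed on the slide; score merges feature fluorescence at 667 nm with signal-to-noise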
Settings: higher = more signal

Compound | composite z-score
[N-]=[N+]=NCc1ccccc1[C@H]1OC(c2ccc(OCCCO)cc2)=N[C@@]1(Cc1ccccc1N=[N+]=[N-])C(=O)N1CCOCC1 | 0.539
CN(C)CCCCCCNC(=O)[C@@H]1C[C@@H]2C(=O)N[C@@H](CCCC[N+](C)(C)C)C(=O)N2[C@@H]1c1cccc(OCCO)c1 | -0.295
CCCCC(=C=CC[C@@H](O)c1ccccc1OCCO)C[C@@H](O)c1ccccn1 | -0.0904
CC1C2C(CCCO)=CC(C3C(=O)N(C(N)=O)C(=O)C23)N1Cc1cccc(OC(F)(F)F)c1 (configuration not stated) | 0.13
C=CCC(OC(C)=O)[C@@H]1[C@@H](N(Cc2ccc(-c3ccccc3)cc2)C(=O)Cc2ccc(OC)cc2)c2cc(OCCCO)ccc2N1C(=O)c1ccc2ccccc2c1 (some centres not stated) | -0.153
COc1cc(Cc2cc3c(c(-c4ccccc4)n2)[Si](C(C)C)(C(C)C)OC3)cc(OC)c1OC | 0.915
O=C1N(Cc2ccccc2)Cc2ccccc2C[C@@]12COC(c1ccc(OCCCO)cc1)=N2 | 0.0287

Experiment: small-molecule microarray binders of probe aNog, primary screen, biochemical, biotinylated probe, 635/667 nm fluorescence (AID 1115);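 note: probe is biotinylated aNog protein used at 0.15 µg/mL for 1 h at 4 C; z-score combines 667 nm fluorescence of each spot with its signal to noise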
Settings: higher = more signal

Compound | composite z-score
CC[C@H]1C2=C3C(CC[C@H]4C(OCc5ccc(F)cc5C(F)(F)F)OC[C@](C)([C@@H]34)N(C(=O)OC(C)(C)C)C2)C(COC(C)=O)C1COC(C)=O (some centres not stated) | -0.313
[N-]=[N+]=NCc1ccccc1[C@H]1OC(c2ccc(OCCCO)cc2)=N[C@@]1(CCS(=O)(=O)c1ccccc1)C(=O)NCCN1CCOCC1 | -0.612
C=C(CCCC)/C(=C/C[C@@H](OC(C)=O)c1ccc(OCCO)cc1)c1cc(C(=O)OC)ccc1OC | 0.408
O=C1C2C=CC(C(O)c3ccccn3)N(Nc3ccc([N+](=O)[O-])cc3)C2C(=O)N1c1ccccc1 (configuration not stated) | 0.479
CCN1C(=O)C2CC(=O)C3C(CN(S(=O)(=O)c4ccc(C)cc4)C3c3ccc(C)cc3)C2C1=O (configuration not stated) | 0.685
COC(=O)C1=CC(CCCO)=CC(c2ccc(CN3CCCC3)cc2)N(C)C=C1C(=O)OC (configuration not stated) | 0.776
CCOC(=O)C[C@H]1[C@H](OC(=O)c2cc3ccccc3oc2=O)[C@@H](NC(=O)c2ccc(-c3ccccc3)cc2)c2cc(OCCCO)ccc2N1C(=O)Cc1ccc(OC)cc1 | 0.179
C=CCNC(=O)[C@H]1[C@@H]2C(=O)O[C@@H](c3ccccc3)[C@@H](c3ccccc3)N2[C@@H](c2ccc(OCCO)cc2)[C@]12C(=O)N(C(=O)OCCOC)c1ccc(C#CCNC(N)=O)cc12 | 0.49
O=C1C[C@@](C(=O)NCC(F)(F)F)(c2ccc([N+](=O)[O-])cc2)[C@@H](c2ccc(CO)cc2I)N1CC12CC3CC(CC(C3)C1)C2 | -0.229
COc1cc2c(cc1O)C(C)N(Cc1sc3ccccc3c1Cl)CC2 (configuration not stated) | 0.426
CCCCCCCCCCC(O)C1C=CC2C(=O)N(C)C(=O)C2N1Nc1ccccc1 (configuration not stated) | 0.101
COC(=O)[C@@]1(Cc2ccccc2)[C@H]2c3cc(C(=O)N(C)C)n(Cc4ccc(Cl)c(C(F)(F)F)c4)c3C[C@H]2CN1C(=O)c1ccccc1 | 1.91
COC(=O)[C@@]1(Cc2ccc(F)cc2)[C@H]2c3cc(C(=O)N4CCCC4)n(CCc4c[nH]c5cc(F)ccc45)c3C[C@H]2CN1C(=O)c1ccccc1 | -0.615
C=CCNC(=O)[C@@H]1[C@H]2C(=O)O[C@H](c3ccccc3)[C@H](c3ccccc3)N2[C@H](c2ccc(OCCO)cc2)[C@@]12C(=O)Nc1ccc(C#CC3=CCCCC3)cc12 | 0.843
C=CCOC(=O)[C@H]1[C@@H]2C(=O)O[C@@H](c3ccccc3)[C@@H](c3ccccc3)N2[C@@H](c2ccc(OCCOC(=O)[C@H]3C[C@H]4C(=O)NCC(=O)N4[C@H]3c3ccc(O)cc3)cc2)[C@]12C(=O)Nc1ccccc12 | -0.217
CO[C@H]1O[C@H](CO)[C@@H](OC(=O)Nc2cccc(F)c2)[C@H](OC(=O)c2cc3ccccc3[nH]2)[C@H]1OC(=O)c1cc2ccccc2[nH]1 | -0.158
O=C1O[C@@H](c2ccccc2)[C@@H](c2ccccc2)N2[C@@H](c3ccccc3OCCO)[C@]3(C(=O)Nc4ccc(C#CC5(O)CCCCCC5)cc43)[C@@H](C(=O)N3CCCCCCC3)[C@H]12 | 3.8
CCCCCCc1nc(Cc2cc(OC)c(OC)c(OC)c2)c(C)c2c1[Si](C(C)C)(C(C)C)OC2 | -0.0587

Compound | composite z-score
[N-]=[N+]=NCc1ccccc1[C@H]1OC(c2ccc(OCCCO)cc2)=N[C@@]1(CCS(=O)(=O)c1ccccc1)C(=O)O | -0.246
COc1ccc(NN2C(C(O)c3ccc(F)cc3)C=CC3C(=O)N(C4CCCCC4)C(=O)C32)cc1 (configuration not stated) | 1.03
CC1C2C(CCCO)=CC(C3C(=O)N(C)C(=O)C23)N1Cc1cccc(OC(F)(F)F)c1 (configuration not stated) | 1.64
CCOC(=O)C1=C[C@@H](C(C)(C)C)N(S(=O)(=O)c2ccc(C)cc2)[C@H]1c1ccc(OC)cc1 | -0.397
Cc1ccc(N2C(=O)c3ccccc3[C@@H](C(=O)NCCN3CCOCC3)[C@@H]2c2ccc(CO)cc2)nc1 | -0.434
O=C(N1CCOCC1)[C@]1(CCS(=O)(=O)c2ccccc2)N=C(c2ccc(OCCCO)cc2)O[C@@H]1c1ccccc1 | -0.087
C=CCC(OC(C)=O)[C@@H]1[C@@H](N(Cc2ccc(-c3ccccc3)cc2)C(=O)Cc2ccc(OC)cc2)c2cc(OCCCO)ccc2N1C(=O)Cc1ccc(OC)cc1 (some centres not stated) | -0.128
C=C(COC)C(=O)CC[C@H](OC(C)=O)c1ccccc1OCCO | -0.397
COc1cc(CO)cc(I)c1O[C@H]1C=C(C(=O)NCCO)C[C@@H](N(CCN2CCOCC2)C(=O)C2CCCO2)[C@@H]1O (some centres not stated) | -0.248
CC(C)(C)OC(=O)CC[C@@]1(C(N)=O)N=C(c2ccc(OCCCO)cc2)O[C@@H]1c1ccccc1CN=[N+]=[N-] | 1.52
[N-]=[N+]=NCc1ccccc1[C@H]1OC(c2ccc(OCCCO)cc2)=N[C@@]1(Cc1ccccc1N=[N+]=[N-])C(=O)N1CCOCC1 | 1.44
CN(C)CCCCCCNC(=O)[C@@H]1C[C@@H]2C(=O)N[C@@H](CCCC[N+](C)(C)C)C(=O)N2[C@@H]1c1cccc(OCCO)c1 | -0.444
CCCCC(=C=CC[C@@H](O)c1ccccc1OCCO)C[C@@H](O)c1ccccn1 | -0.108
CC1C2C(CCCO)=CC(C3C(=O)N(C(N)=O)C(=O)C23)N1Cc1cccc(OC(F)(F)F)c1 (configuration not stated) | 0.528
C=CCC(OC(C)=O)[C@@H]1[C@@H](N(Cc2ccc(-c3ccccc3)cc2)C(=O)Cc2ccc(OC)cc2)c2cc(OCCCO)ccc2N1C(=O)c1ccc2ccccc2c1 (some centres not stated) | -0.57
COc1cc(Cc2cc3c(c(-c4ccccc4)n2)[Si](C(C)C)(C(C)C)OC3)cc(OC)c1OC | -0.359
O=C1N(Cc2ccccc2)Cc2ccccc2C[C@@]12COC(c1ccc(OCCCO)cc1)=N2 | 1.09
